Test results from the supplement of paper PMC12067093, “Discovery and optimisation of a covalent ligand for TRIM25 and its application to targeted protein ubiquitination” (Chemical Science, 2025).
Of roughly 21,000 targets only a part is listed; those with the largest changes were picked by preference.

Compound: Cc1cc(ccc1-c1ccccc1)C(=O)N1CCCN(CC1)C(=O)CCl [compound 10]
Test: probe-labelled cysteine peptide fold change vs DMSO (competition) (log2 fold change); higher = less target engagement (more negative = stronger competition)
Settings: THP-1, incubation time: 4 h
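Also: competitive profiling in live THP-1 cells: cysteine peptides tagged with an iodoacetamide desthiobiotin (IA-DTB) probe, intensity after compound treatment relative to DMSO-treated cells.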

Sequence of UniProt Q6IQ32 (Q6IQ32 whole entry, looked up): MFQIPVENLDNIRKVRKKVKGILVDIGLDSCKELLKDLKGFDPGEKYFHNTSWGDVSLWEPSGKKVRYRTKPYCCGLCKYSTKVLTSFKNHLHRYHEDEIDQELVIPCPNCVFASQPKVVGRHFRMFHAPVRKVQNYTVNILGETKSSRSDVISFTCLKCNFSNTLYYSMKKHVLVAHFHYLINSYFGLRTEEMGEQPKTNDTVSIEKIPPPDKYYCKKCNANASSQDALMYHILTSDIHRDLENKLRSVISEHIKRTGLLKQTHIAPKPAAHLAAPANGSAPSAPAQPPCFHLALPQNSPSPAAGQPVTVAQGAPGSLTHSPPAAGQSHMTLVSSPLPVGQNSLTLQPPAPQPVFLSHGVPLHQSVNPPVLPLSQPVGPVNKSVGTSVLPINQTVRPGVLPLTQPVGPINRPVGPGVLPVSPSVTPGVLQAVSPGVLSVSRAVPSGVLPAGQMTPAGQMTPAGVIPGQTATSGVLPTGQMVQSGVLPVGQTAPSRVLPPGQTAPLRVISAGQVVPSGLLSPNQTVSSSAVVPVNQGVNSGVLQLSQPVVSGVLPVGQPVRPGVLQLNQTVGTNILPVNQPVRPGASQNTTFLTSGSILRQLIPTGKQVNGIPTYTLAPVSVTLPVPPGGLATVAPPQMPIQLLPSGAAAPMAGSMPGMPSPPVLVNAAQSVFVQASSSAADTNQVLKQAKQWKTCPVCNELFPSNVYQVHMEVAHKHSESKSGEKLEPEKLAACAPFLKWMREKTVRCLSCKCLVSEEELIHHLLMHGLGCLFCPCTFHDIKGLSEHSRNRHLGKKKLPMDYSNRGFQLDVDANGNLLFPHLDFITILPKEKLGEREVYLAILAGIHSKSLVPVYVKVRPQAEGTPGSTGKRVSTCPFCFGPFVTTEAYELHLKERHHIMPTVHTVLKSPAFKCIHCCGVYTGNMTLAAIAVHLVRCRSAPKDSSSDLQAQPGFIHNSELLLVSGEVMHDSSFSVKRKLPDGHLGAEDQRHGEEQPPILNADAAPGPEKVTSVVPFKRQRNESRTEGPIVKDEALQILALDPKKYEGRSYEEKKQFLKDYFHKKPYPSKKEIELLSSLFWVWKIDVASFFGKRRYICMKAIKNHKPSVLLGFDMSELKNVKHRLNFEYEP
Sequence of UniProt O75891 (O75891 whole entry, looked up): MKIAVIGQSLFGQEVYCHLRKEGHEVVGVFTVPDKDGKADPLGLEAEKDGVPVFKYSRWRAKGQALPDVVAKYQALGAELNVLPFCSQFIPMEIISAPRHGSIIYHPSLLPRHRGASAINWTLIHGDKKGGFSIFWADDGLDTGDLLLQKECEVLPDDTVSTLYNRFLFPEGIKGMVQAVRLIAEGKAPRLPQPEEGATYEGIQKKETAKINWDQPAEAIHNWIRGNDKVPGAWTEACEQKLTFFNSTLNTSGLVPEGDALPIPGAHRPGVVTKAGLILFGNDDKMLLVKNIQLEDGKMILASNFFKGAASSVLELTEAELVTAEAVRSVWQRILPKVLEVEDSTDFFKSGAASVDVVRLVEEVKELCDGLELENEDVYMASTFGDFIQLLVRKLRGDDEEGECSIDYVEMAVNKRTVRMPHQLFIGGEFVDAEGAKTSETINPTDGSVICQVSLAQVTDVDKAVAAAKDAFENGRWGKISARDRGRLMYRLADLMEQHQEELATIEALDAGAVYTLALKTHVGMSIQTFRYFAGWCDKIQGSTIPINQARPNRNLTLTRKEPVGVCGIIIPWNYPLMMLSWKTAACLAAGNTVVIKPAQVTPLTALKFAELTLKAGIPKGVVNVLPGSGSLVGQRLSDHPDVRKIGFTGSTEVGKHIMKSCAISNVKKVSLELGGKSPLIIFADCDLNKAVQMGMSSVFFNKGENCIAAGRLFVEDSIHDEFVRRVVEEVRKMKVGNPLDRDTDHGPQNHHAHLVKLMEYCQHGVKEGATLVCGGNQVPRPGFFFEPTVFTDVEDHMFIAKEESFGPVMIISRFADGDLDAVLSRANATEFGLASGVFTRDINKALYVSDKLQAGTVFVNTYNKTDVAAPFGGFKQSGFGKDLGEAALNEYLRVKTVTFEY
Sequence of UniProt P51648 (P51648 whole entry, looked up): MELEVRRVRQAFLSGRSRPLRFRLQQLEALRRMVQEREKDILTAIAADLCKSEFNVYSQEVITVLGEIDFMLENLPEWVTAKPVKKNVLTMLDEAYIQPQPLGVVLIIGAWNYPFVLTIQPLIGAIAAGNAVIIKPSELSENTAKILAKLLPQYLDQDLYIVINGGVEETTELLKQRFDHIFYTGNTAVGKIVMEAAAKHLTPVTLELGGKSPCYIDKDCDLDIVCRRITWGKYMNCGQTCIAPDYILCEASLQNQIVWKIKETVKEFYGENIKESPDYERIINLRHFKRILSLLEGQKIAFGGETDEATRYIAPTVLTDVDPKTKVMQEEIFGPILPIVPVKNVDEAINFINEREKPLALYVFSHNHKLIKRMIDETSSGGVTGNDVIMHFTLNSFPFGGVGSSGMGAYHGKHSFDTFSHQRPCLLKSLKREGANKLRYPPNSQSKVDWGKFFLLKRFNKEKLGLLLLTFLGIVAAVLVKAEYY
Sequence of UniProt Q9P2R3 (Q9P2R3 whole entry, looked up): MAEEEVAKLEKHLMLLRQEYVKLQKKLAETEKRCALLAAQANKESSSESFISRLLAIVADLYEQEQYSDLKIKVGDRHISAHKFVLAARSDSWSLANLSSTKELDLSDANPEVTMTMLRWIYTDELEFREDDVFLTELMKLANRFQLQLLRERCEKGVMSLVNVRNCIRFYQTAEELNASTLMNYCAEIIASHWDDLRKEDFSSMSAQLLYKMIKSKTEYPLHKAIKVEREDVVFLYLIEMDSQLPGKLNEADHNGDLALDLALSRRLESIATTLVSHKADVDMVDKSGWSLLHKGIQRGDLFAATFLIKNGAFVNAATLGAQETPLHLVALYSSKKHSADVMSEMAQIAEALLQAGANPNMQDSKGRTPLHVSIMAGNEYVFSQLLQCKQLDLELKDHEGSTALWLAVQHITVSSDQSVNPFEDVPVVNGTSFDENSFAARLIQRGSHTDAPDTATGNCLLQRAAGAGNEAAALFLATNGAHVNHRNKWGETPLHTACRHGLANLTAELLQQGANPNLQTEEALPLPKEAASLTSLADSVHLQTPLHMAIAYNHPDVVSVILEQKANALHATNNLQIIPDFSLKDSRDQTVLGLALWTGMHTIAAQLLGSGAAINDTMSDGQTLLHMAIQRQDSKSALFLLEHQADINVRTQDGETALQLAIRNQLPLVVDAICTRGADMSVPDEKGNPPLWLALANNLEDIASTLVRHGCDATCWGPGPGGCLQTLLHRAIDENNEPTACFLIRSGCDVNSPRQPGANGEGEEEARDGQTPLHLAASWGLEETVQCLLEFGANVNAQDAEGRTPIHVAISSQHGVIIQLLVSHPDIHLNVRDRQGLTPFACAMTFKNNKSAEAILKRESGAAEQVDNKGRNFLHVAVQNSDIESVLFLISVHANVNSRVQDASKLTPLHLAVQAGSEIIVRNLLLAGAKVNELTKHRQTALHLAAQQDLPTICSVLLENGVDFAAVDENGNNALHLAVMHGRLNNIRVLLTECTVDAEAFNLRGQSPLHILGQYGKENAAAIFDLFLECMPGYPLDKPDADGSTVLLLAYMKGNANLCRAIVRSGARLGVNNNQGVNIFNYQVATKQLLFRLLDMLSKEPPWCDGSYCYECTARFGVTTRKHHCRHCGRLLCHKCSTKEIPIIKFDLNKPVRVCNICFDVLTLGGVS
Sequence of UniProt P55263 (P55263 whole entry, looked up): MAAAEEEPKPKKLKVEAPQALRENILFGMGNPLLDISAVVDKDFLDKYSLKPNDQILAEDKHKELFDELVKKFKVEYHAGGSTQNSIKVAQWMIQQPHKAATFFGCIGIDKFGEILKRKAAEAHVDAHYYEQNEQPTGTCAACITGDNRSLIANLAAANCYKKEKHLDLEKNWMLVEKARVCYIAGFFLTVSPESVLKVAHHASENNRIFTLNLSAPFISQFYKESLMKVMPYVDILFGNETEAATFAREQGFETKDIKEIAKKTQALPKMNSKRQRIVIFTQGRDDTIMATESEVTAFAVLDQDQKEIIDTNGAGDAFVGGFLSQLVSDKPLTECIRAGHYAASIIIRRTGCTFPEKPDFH
Sequence of UniProt Q8NHH9 (Q8NHH9 whole entry, looked up): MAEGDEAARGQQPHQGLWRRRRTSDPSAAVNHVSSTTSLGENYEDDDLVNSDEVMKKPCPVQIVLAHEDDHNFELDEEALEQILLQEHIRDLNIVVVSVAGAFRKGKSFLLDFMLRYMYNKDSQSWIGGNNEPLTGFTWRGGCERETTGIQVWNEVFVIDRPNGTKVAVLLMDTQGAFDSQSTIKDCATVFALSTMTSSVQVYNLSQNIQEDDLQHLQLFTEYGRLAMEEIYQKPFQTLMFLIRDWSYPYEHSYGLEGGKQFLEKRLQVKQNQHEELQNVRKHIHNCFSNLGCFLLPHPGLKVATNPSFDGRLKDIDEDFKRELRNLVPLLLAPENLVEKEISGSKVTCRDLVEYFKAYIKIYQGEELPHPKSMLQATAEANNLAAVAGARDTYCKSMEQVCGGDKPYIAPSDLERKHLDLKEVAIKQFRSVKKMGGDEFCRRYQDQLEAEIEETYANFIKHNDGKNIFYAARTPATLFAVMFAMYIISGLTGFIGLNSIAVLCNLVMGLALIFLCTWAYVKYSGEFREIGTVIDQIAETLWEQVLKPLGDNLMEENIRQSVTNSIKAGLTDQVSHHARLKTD
Sequence of UniProt Q8NBU5 (Q8NBU5 whole entry, looked up): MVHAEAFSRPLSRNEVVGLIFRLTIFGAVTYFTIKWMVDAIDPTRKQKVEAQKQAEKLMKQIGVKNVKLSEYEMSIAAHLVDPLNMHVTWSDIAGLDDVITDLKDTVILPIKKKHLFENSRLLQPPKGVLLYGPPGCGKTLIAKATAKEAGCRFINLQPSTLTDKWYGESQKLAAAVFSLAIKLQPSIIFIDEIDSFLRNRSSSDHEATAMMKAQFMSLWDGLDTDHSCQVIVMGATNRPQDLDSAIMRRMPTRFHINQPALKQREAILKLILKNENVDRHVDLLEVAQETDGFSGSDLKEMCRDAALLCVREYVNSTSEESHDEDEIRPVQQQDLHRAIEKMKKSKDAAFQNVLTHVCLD

| Target | probe-labelled cysteine peptide fold change (10 µM) | probe-labelled cysteine peptide fold change (50 µM) |
| --- | --- | --- |
| ATAD1_Q8NBU5_229_AQFMSLWDGLDTDHSCQVIVMGATNRPQDLDSAIMR (UniProt Q8NBU5) | 0.117 | 0.088 |
| ANAPC1_Q9H1A4_1074_LLQLCQR (UniProt Q9H1A4) | -0.0436 | 0.000425 |
| ACTR3B_Q9P1U1_408_DYEEYGPSICR (UniProt Q9P1U1) | 0.154 | 0.0944 |
| ANAPC1_Q9H1A4_1630_LLVPVDVDTNTPCYALLEVTYK (UniProt Q9H1A4) | -0.151 | 0.155 |
| AKR1B1_P15121_304_VCALLSCTSHK (UniProt P15121) | -0.547 | -2.08 |
| ADNP2_Q6IQ32_220_CNANASSQDALMYHILTSDIHR (UniProt Q6IQ32) | 0.0714 | 0.0124 |
| ALDH1B1_P30837_169_TIPMDGQHFCFTR (UniProt P30837) | 0.00215 | -0.131 |
| AP1G1_O43747_392_ELLYFLDSCEPEFK (UniProt O43747) | 0.183 | 0.273 |
| ATL2_Q8NHH9_293_HIHNCFSNLGCFLLPHPGLK (UniProt Q8NHH9) | -0.0463 | -0.137 |
| ATRX_P46100_1531_CPITTK (UniProt P46100) | -0.402 | -1.05 |
| ACSL4_O60488_420_GYDAPLCNLLLFKK (UniProt O60488) | -0.291 | -1.12 |
| AKR1B1_P15121_299+304_VCALLSCTSHK (UniProt P15121) | -0.497 | -2.06 |
| ATP13A1_Q9HD20_410_ATTGLKPVDSGCVAYVLR (UniProt Q9HD20) | 0.133 | 0.0894 |
| ARFGEF1_Q9Y6D6_1729_QETSSLACGLR (UniProt Q9Y6D6) | -0.151 | 0.114 |
| ARHGEF7_Q14155_490_TLGNVTYMSQVLIQCAGSEEK (UniProt Q14155) | -0.204 | -1.18 |
| ALDH3A2_P51648_226_DCDLDIVCR (UniProt P51648) | -0.0334 | -0.00592 |
| AFTPH_Q6ULP2_659_IFEACFPSILVPDAEEEVTSLK (UniProt Q6ULP2) | 0.0219 | -0.0706 |
| ALDOA_P04075_339_RALANSLACQGK (UniProt P04075) | -0.187 | -0.104 |
| ALDH18A1_P54886_674_SLRTEYGDLELCIEVVDNVQDAIDHIHK (UniProt P54886) | 0.115 | -0.188 |

| Target | probe-labelled cysteine peptide fold change (10 µM) | probe-labelled cysteine peptide fold change (50 µM) |
| --- | --- | --- |
| ATM_Q13315_1396_ATFAYISNCHK (UniProt Q13315) | -1.94 | -2.52 |
| ANKFY1_Q9P2R3_742_AIDENNEPTACFLIR (UniProt Q9P2R3) | -0.0754 | -0.213 |
| ACSL3_O95573_85_SVNSLDGLASVLYPGCDTLDK (UniProt O95573) | 0.0339 | 0.289 |
| ASCC3_Q8N3C0_366_KAGEDLEVSEGLMCFDPK (UniProt Q8N3C0) | -0.217 | -0.375 |
| AGL_P35573_767_EVPQMCIPGKIEEVVLEAR (UniProt P35573) | -0.292 | -0.537 |
| ARNT_P27540_269_CGSSSVDPVSVNR (UniProt P27540) | -0.375 | -0.756 |
| ADAM10_O14672_530_DDSDCAR (UniProt O14672) | 0.552 | 1.2 |
| ADK_P55263_160_SLIANLAAANCYKK (UniProt P55263) | -0.309 | -1.01 |
| AKR1B1_P15121_45_HIDCAHVYQNENEVGVAIQEK (UniProt P15121) | 0.0652 | -0.0317 |
| ALDH1L1_O75891_537_YFAGWCDK (UniProt O75891) | -0.0268 | -0.223 |
| ALKBH3_Q96Q83_201_CPIIASLSFGATR (UniProt Q96Q83) | 0.189 | -0.104 |
| ANKRD11_Q6UB99_1339_ESACLPEK (UniProt Q6UB99) | -0.0313 | -0.174 |
| ATRX_P46100_235_WCAEGGNLICCDFCHNAFCK (UniProt P46100) | 0.0337 | -0.0739 |
| AGL_P35573_486_ELICWGDSVK (UniProt P35573) | 0.0938 | 0.033 |
| ACSL4_O60488_221_TALLDISCVK (UniProt O60488) | 0.177 | 0.0446 |
| ANKRD17_O75179_564_AGADIELGCSTPLMEAAQEGHLELVK (UniProt O75179) | 0.0101 | -0.0606 |
| ARHGAP44_Q17R89_193_ADALREEMEEAANRVEICR (UniProt Q17R89) | -0.0472 | -0.212 |
| ARMC6_Q6NXE6_121_FCDQCK (UniProt Q6NXE6) | -0.142 | -0.663 |
| ADAM9_Q13443_539_DCFIEVNSK (UniProt Q13443) | -0.0729 | -0.137 |
